In PubChem BioAssay:
Active and inactive are the calls of the source.

Assays:
[1] = test system: Plasmodium falciparum Sir2 (PF13_0152, Sir2A); assay: Plasmodium falciparum Sir2A binding compounds – biochemical, small-molecule microarray, 635 nm fluorescence, primary screen (AID 1098); details: fluorescence 635 nm, higher = more signal;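 further: score merges spot fluorescence intensity with its signal-to-noise ratio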
[2] = probe aDKK1 binding to arrayed compounds – biochemical, biotinylated probe, 635/667 nm fluorescence, primary screen (AID 1099); details: small-molecule microarray, higher = more signal;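 further: score merges 667nm spot fluorescence with signal to noise across triplicate slides; reference of the scale not given here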
[3] = probe aCHRDL2 binding to arrayed compounds – biochemical, biotinylated probe, 635/667 nm fluorescence, primary screen (AID 1100); details: small-molecule microarray, higher = more signal
[4] = change in splice reporter luminescence, either direction, cell-based, HEK293, spliceosome inhibition project, primary screen (AID 1101); details: HEK293 splicing luciferase reporter, 24 h, higher = more signal, called active from +8 up or from −8 down;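 further: HEK293 cells carrying a splicing-competent luciferase reporter gene; test concentration not given here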
[5] = target: Fibroblast growth factor 10 (Homo sapiens) (UniProt O15520); assay: compounds binding fibroblast growth factor 10 – biochemical, small-molecule microarray, 635 nm fluorescence, primary screen (AID 1102); details: FGF10 binding, fluorescence 635 nm, higher = more signal
Chain of Fibroblast growth factor 10 (Homo sapiens) (O15520 whole entry, looked up): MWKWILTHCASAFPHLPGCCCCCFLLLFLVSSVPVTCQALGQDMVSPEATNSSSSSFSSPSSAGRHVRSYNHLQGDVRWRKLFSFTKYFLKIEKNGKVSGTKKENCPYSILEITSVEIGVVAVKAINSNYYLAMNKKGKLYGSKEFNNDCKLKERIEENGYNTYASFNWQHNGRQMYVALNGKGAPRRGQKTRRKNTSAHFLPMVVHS

[6] = test system: glycogen synthase kinase-3 (GSK3A per assay name; protocol says GSK3B); assay: compounds binding glycogen synthase kinase-3 – biochemical, small-molecule microarray, 635 nm fluorescence, GSK3A, primary screen (AID 1103); details: fluorescence 635 nm, higher = more signal; further: the record names both GSK3A and GSK3B
[7] = target: Epidermal growth factor receptor (Homo sapiens) (UniProt P00533); assay: compounds binding epidermal growth factor receptor – biochemical, small-molecule microarray, 635 nm fluorescence, primary screen (AID 1104); details: EGFR binding, higher = more signal;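 further: score merges 667 nm emission intensity with spot signal to noise over triplicate slides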
Chain of Epidermal growth factor receptor (Homo sapiens) (P00533 whole entry, looked up): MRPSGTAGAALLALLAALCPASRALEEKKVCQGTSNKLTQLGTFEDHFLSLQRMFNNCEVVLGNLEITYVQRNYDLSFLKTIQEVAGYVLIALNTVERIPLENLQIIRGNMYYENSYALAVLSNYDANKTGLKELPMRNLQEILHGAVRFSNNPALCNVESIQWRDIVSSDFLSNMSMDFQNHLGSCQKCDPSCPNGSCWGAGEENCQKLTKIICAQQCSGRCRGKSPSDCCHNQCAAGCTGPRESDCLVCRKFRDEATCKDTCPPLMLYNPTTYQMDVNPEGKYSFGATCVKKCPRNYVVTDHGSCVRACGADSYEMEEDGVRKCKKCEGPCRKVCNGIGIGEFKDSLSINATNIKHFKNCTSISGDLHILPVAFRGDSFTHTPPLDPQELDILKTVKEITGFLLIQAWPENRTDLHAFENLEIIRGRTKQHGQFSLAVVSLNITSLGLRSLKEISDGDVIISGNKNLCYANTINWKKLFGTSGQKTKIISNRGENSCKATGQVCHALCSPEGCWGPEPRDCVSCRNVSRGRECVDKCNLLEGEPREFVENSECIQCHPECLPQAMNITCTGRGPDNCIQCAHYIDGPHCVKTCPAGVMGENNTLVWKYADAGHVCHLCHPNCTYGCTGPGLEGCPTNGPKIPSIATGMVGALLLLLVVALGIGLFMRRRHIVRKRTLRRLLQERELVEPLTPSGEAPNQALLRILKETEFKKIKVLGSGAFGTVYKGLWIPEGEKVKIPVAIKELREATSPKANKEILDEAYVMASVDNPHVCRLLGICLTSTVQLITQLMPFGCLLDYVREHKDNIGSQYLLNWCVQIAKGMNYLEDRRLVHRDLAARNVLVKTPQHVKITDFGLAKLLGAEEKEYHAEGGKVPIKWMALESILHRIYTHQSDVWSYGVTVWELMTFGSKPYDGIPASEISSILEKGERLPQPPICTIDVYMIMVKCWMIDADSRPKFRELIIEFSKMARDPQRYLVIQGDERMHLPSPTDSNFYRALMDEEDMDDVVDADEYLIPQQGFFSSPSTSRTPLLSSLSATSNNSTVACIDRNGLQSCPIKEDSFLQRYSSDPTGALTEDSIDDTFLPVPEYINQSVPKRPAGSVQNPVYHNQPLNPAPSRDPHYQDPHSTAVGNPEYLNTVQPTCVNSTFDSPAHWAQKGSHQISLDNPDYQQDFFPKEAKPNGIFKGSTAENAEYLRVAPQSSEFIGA

[8] = target: Follistatin-related protein 3 (Homo sapiens) (UniProt O95633); assay: compounds binding follistatin-related protein 3 – biochemical, small-molecule microarray, 635 nm fluorescence, primary screen (AID 1105); details: FSTL3 binding, higher = more signal;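 further: score merges emission near 667 nm and signal to noise per printed spot across three slides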
Chain of Follistatin-related protein 3 (Homo sapiens) (O95633 whole entry, looked up): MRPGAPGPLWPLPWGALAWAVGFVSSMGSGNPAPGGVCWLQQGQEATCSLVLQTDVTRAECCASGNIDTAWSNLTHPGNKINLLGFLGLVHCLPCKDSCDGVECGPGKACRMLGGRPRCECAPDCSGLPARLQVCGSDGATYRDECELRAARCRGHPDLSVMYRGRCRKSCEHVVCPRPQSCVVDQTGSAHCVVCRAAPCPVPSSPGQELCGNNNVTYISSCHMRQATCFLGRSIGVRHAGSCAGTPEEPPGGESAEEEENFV

[9] = target: Dickkopf-related protein 1 (Homo sapiens) (UniProt O94907); assay: small molecules binding DKK1 protein – biochemical, small-molecule microarray, 635 nm fluorescence scan, primary screen (AID 1106); details: higher = more signal;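 further: score merges emission near 667 nm with signal to noise over three replicate slides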
Chain of Dickkopf-related protein 1 (Homo sapiens) (O94907 whole entry, looked up): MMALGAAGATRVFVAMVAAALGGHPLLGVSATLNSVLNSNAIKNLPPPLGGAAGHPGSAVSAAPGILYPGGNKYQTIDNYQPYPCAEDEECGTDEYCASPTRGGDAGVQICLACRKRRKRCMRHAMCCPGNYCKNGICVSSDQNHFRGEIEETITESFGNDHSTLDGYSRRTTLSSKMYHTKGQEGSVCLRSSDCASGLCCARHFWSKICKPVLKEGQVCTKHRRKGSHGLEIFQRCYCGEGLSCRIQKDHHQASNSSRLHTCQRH

[10] = test system: Inhibin beta A chain (activin A); assay: small molecules binding activin A – biochemical, small-molecule microarray, 635 nm fluorescence scan, primary screen (AID 1107); details: INHBA, higher = more signal;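 further: mouse activin A protein probed at 4.33 µg/mL on printed slides; score merges bound-protein fluorescence near 667 nm with spot signal-to-noise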

| SMILES | composite z-score [1] | composite z-score [2] | composite z-score [3] | z-score [4] | composite z-score [5] | composite z-score [6] | composite z-score [7] | composite z-score [8] | composite z-score [9] | composite z-score [10] |
| --- | --- | --- | --- | --- | --- | --- | --- | --- | --- | --- |
| COC(=O)[C@@]1(Cc2ccc(F)cc2)[C@H]2c3cc(C(=O)N4CCCC4)n(Cc4cccc5ccccc45)c3C[C@H]2CN1C(=O)c1ccccc1 | 1.53 | 0.479 | 0.854 | -2.29 (inactive) | 0.427 | -0.423 | 0.329 | 0.286 | -0.538 | 0.644 |
| C=CCNC(=O)[C@H]1[C@@H]2C(=O)O[C@@H](c3ccccc3)[C@@H](c3ccccc3)N2[C@@H](c2ccc(O)cc2)[C@]12C(=O)N(C(=O)OCCOC)c1ccc(C#CCCO)cc12 | 1.29 | 0.303 | 0.272 | 0.271 (inactive) | 1.18 | 0.713 | -0.248 | -0.0994 | -0.0705 | 0.681 |
| O=C1c2ccccc2[C@@]2(Cc3ccccc3N(Cc3ccccc3)C2=O)[C@H](c2ccc(CO)cc2)N1C1CCCCC1 | 1.3 | -0.367 | -0.292 | -0.322 (inactive) | 0.831 | 0.152 | 0.131 | 0.41 | 0.662 | 0.784 |
| CCN(CC)c1ccc(N2CC=CC34O[C@@H]5C=CCCOC(=O)C5[C@H]3C(=O)N(CCCCCO)[C@@H]4C2=O)cc1 (stereo not given in full) | -0.144 | -0.0409 | 0.0109 | -0.779 (inactive) | -0.292 | -0.139 | -0.76 | -0.339 | -0.182 | 1.52 |
| CCOC(=O)C[C@H]1[C@H](OC(=O)Cc2ccc3c(c2)OCO3)[C@@H](NC(=O)C2CCCCC2)c2cc(OCCCO)ccc2N1C(=O)Cc1ccc(OC)cc1 | 0.17 | -0.244 | -0.214 | -1.6 (inactive) | 0.919 | 0.646 | 0.252 | 0.297 | 0.316 | 0.561 |
| CCOC(=O)C1=CCC(c2ccc(C#N)cc2)N(S(=O)(=O)c2ccc(C)cc2)C1 (stereo not given) | 1.13 | 1.22 | 1.05 | -0.415 (inactive) | 0.637 | 1.29 | 0.555 | 1.21 | -0.0007 | 0.2 |
| C=CCOC(=O)[C@@H]1[C@H]2C(=O)O[C@H](c3ccccc3)[C@H](c3ccccc3)N2[C@H](c2ccc(OCCOC(=O)[C@@H]3C[C@@H]4C(=O)NCC(=O)N4[C@@H]3c3cccc(OCCO)c3)cc2)[C@@]12C(=O)Nc1ccc(I)cc12 | 1.05 | 0.0651 | -0.162 | -0.798 (inactive) | 1.29 | 1.16 | 1.12 | 1.1 | 0.866 | 0.884 |
| COc1ccccc1CN1C(=O)c2ccccc2[C@@H](C(=O)NCCN2CCOCC2)[C@@H]1c1ccc(CO)cc1 | 1.5 | -0.0936 | 0.658 | -0.468 (inactive) | -0.264 | 0.342 | -0.502 | -0.334 | -0.0485 | 0.52 |
| [N-]=[N+]=NCc1ccccc1[C@H]1OC(c2ccc(OCCCO)cc2)=N[C@@]1(CCS(=O)(=O)c1ccccc1)C(=O)N1CCOCC1 | 1.26 | 1.19 | 1.31 | -0.0598 (inactive) | 1.17 | 0.239 | 0.267 | 1.13 | -0.0445 | 1 |
| COCC(=C=CC[C@@H](O)c1ccc(CO)o1)CCO | 0.772 | -0.239 | -0.181 | -2.32 (inactive) | 1.26 | 0.0348 | 0.614 | 0.574 | 0.618 | 0.839 |
| COc1ccc([Si](C)(C)[C@@H]2[C@@H](CC(=O)N(CCO)Cc3ccccc3)O[C@]3(C(=O)N(C)c4ccccc43)[C@H]2C)cc1 | 1.24 | 0.909 | 0.0207 | 0.841 (inactive) | 1.05 | 1.16 | 0.749 | 1.39 | 1.32 | 1.16 |
| CC(C)CNC(=O)[C@@H]1c2ccccc2C(=O)N(Cc2cc(C(F)(F)F)cc(C(F)(F)F)c2)[C@H]1c1ccc(CO)cc1 | -0.46 | 0.416 | 0.822 | -0.827 (inactive) | -0.633 | -1.32 | -0.88 | -0.736 | -0.439 | -0.575 |
| C=C[C@@H](COC(C)=O)N(Cc1ccc([N+](=O)[O-])cc1)S(=O)(=O)c1ccc(Br)cc1 | 0.566 | 0.965 | 0.992 | -0.807 (inactive) | 0.599 | 0.283 | 0.292 | 0.352 | -0.0075 | 0.663 |
| CN(C)CCCCCCNC(=O)[C@H]1C[C@H]2C(=O)N[C@@H](CCCCN)C(=O)N2[C@H]1c1ccc(O)cc1 | 2.14 | 2.83 | 1.71 | 0.509 (inactive) | 1.29 | 1.48 | 1.6 | 1.65 | 2.15 | 1.45 |
| O=C1O[C@H](c2ccccc2)[C@H](c2ccccc2)N2[C@H]1[C@@H](C(=O)Nc1nc3ccccc3s1)[C@]1(C(=O)Nc3ccccc31)[C@H]2c1ccc(O)cc1 | 1.57 | -0.0334 | 0.126 | -0.449 (inactive) | 0.939 | 1.08 | 0.598 | 1.31 | 1.11 | 0.435 |
| COCCCNC(=O)[C@@]1(C)c2ccccc2C(=O)N(Cc2cc(C(F)(F)F)cc(C(F)(F)F)c2)[C@H]1c1ccc(CO)cc1 | 1.48 | -0.0291 | 0.945 | 0.803 (inactive) | -0.607 | -0.514 | -1.24 | -0.875 | -1.62 | -0.754 |
